The list is not random: actives were taken first. Their share in the collection is about 12%.
ALDH1A1 inh – inhibitors of human aldehyde dehydrogenase 1A1; Purified ALDH1A1, NADH fluorescence, propionaldehyde substrate; P00352; Potency, µM (highest dose often 75.3 µM), inactives show top-dose activity, negative = inhibition, hits mostly inhibitors; 7.3% of 220,000 active; active means well fitted inhibition curve with a large enough effect, not every such curve was filed as active; inconclusive means small, poorly fitted or top-dose-only effect, or another doubt; inactive means no such curve, though single readings can be large or run the other way;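 further: plate controls were no enzyme wells and a reference inhibitor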
Target sequence (P00352 whole entry, looked up): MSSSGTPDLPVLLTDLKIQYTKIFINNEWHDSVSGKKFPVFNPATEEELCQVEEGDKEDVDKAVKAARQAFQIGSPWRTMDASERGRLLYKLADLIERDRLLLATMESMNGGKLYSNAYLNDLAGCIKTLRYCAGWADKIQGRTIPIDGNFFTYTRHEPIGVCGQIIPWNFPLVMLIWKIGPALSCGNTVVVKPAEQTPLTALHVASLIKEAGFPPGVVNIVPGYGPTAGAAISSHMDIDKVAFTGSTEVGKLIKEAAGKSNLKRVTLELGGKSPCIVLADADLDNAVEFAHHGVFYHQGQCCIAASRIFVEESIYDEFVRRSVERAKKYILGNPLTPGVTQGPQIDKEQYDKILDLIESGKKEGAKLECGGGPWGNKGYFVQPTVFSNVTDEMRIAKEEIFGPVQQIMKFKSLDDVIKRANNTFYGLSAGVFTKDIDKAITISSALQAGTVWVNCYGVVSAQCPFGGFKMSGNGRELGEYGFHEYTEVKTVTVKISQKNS
VP16 counter – inhibits Gal4-VP16 luciferase reporter, ROR gamma counter-screen | Drosophila S2 Gal4-VP16 UAS-luciferase, luminescence, 20 h | Potency, µM (doses to about 53.6 µM), for the others: at the top dose activity, negative = inhibition, actives largely listed as inhibitors | 3.5% of 310,000 active;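 further: Gal4-VP16 expression switched on by copper sulfate through the metallothionein promoter; nearly all actives have a fitted effect of over 50% in size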
RORgamma inh – blocks mouse ROR gamma transcriptional activity; Drosophila S2 Gal4-RORgamma UAS-luciferase reporter, 20 h; Potency, µM (series often up to 53.6 µM), inactives show top-dose activity change, negative = inhibition, most hits filed as inhibitors; 5.4% of 310,000 active; further: nearly all actives have a fitted effect of over 60% in size
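Drosophila S2 cells stably expressing Gal4-DBD/mouse RORγ fusion under metallothionein promoter plus UAS-luciferase; compound 1 h, then 700 uM CuSO4 induction for 20 h at ambient temperature; inhibition read as reduced luminescence.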
PLK1 PBD inh – inhibitors of human PLK1 polo-box domain binding; Plk1 PBD binding of FITC phosphopeptide, fluorescence polarization; Potency, µM, inactives show max response, negative = inhibition, hits mostly inhibitors; 2.8% of 360,000 active; AID 720504; further: series mostly up to about 57 µM; nearly all actives have a fitted effect of over 65% in size
Sfp PPTase inh – Sfp phosphopantetheinyl transferase inhibition; Biochemical Sfp PPTase activity, qHTS; 3.5% of 310,000 active; Potency, µM, without a hit: largest response in the series, negative = inhibition, hits mostly inhibitors; Q9F4F7;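 further: the enzyme is Sfp with the accession as filed and its product quenches rhodamine fluorescence; 0% = enzyme reaction without inhibitor and -100% = no enzyme wells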
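After 15 min at room temperature with compound, 15 nM Sfp received 5 uM rhodamine-CoA plus 12.5 uM BHQ-2-ybbR (50 mM Hepes pH 7.6, 10 mM MgCl2). Rate came from the fluorescence difference over 30 min, ex 525/em 598 nm.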
Numbers without * were called inactive; ? = inconclusive; nt = no result given; [ ] = remark or other dose. Unless noted, the call rests on the fitted dose curve; in most records, active means well fitted curve in the direction sought with a large enough effect; inconclusive means small, poorly fitted or top-dose-only effect, or another doubt; inactive means no such curve, though single readings can be large; an effect the other way counts as inactive or inconclusive. Unless noted, on the % scale 0 is the no-effect control and ±100 the full control effect; potency means the concentration at half of the fitted maximal effect.

SMILES	ALDH1A1 inh	VP16 counter	RORgamma inh	PLK1 PBD inh	Sfp PPTase inh
Cn1c(Cn2c(=O)sc3ccccc32)nnc1SCc1ccccn1	2µM*	0.5%	-4.0%	-5.0%	12.5%
Cc1ccnc(NS(=O)(=O)c2ccc(NC(=O)c3ccc(S(=O)(=O)N4CCCC4)cc3)cc2)n1	?	0.0%	18.1%	-15.1%	5.5%
CCc1c(O)nc(SCC(=O)Nc2ccc(Br)cc2)n(-c2ccc(C)cc2)c1=O	nt	?	-23.1%	-35.7%	9.6%
COC(=O)CSc1cc(C)nc2ccc(OC)cc12	?	-3.9%	-10.2%	?	14.1%
O=C(CC(=O)c1cc(Cl)ccc1O)c1ccccc1	10.7%	11.2µM*	?	-12.7%	-62.1%
Cc1ccc(-n2[nH]c(C)c(C=Nc3ccc4[nH]c(=O)[nH]c4c3)c2=O)cc1	-0.3%	?	21.9%[10 µM]	-7.0%	-10.8%
CC(C)c1ccc(CN2CCC2(C)C(=O)Nc2cnc3ccccc3c2)cc1 (centres undefined)	nt	nt	nt	-2.5%	nt
Cc1onc(-c2c(F)cccc2Cl)c1C(=O)NC(=S)NCc1cccnc1	?	?	15.8µM*	-6.7%	24.3%
N#C/C(C(=O)NCCc1ccccc1)=C1/N=C(NC(=O)c2cccs2)c2ccccc21	3.6%	-15.2%	-13.6%	9.6%	14.0%
O=C1Nc2ccccc2N=C(c2ccccc2)C1Br (centres undefined)	15.8µM*	-11.1%	0.3%	7.7%	44.7µM*
CN(NC1CC(=O)N(c2ccccc2)C1=O)c1ccccc1 (centres undefined)	?	?	?	-14.0%	44.7µM*
Cc1ccc(C(=O)NC(=S)NNC(=O)COc2ccc([N+](=O)[O-])cc2)cc1	nt	11.2µM*	11.2µM*	?	70.8µM*
CCCCN1CCCCC1(C)C(=O)NCc1ccc2c(c1)OCO2 (centres undefined)	nt	nt	nt	-2.9%	nt
Cc1ccccc1C(=O)Oc1cccc2c(O)cccc12	nt	?	-26.8%	-1.9%	-2.4%
CC(Oc1ccc(Br)cc1)C(=O)NCC(c1cccs1)N1CCOCC1 (centres undefined)	nt	nt	nt	-5.8%	nt
Cc1cc(/C=N/NC(=O)c2ccncc2)c(C)n1-c1ccccc1	?	?	10µM*	-1.0%	9.0%
Cc1nc(CSc2n[nH]c(=O)n2-c2ccccc2)cs1	-3.9%	-0.2%	-4.5%	2.3%	-7.0%
O=C(c1ccco1)n1c(=S)nc2ccccn21	20µM*	6.2%	?	25.1µM*	-20.7%
COc1ccc2[nH]c(=O)c(CNc3cccc(C)c3)cc2c1	?	5.0%	-39.7%	-2.9%	10µM*
O=C(NCc1ccco1)c1ccc(Oc2ccccc2)cc1	?	0.0%	?	-6.7%	79.4µM*
COc1ccc(N2C(=S)N(C(=O)c3ccccc3)C(=Nc3ccccc3)C2=Nc2ccccc2)cc1	nt	nt	nt	21.2µM*	nt
O=C(NC(=S)N1CCCc2ccccc21)c1ccc([N+](=O)[O-])cc1	11.2µM*	6.31µM*	?	?	15.8µM*
COC(=O)c1ccc(NC(=O)c2cc(-c3ccncc3)nc3ccccc23)cc1	nt	nt	nt	7.7%	nt
C/C(CC(=O)Nc1ccc2c(c1)OCO2)=N\NC(=O)c1ccccc1N	nt	-6.4%	-33.8%	9.1%	-9.8%
O=C(NCCc1ccc(Cl)cc1)c1cc(-c2ccccn2)nc2ccccc12	nt	?	11.2µM*	18.9µM*	-15.1%
SMILES	ALDH1A1 inh	VP16 counter	RORgamma inh	PLK1 PBD inh	Sfp PPTase inh
COc1ccc(/C=N/NC(=O)C2C(=O)NCC2c2ccccc2)c(OC)c1 (centres undefined)	-3.4%	-4.0%	21.7%	0.7%	7.2%
S=C(NCCSCc1c(Cl)cccc1Cl)Nc1ccccc1	?	5.01µM*	2µM*	-7.5%	-0.8%
O=C(N/N=C/c1ccc([N+](=O)[O-])o1)c1cn(-c2ccccc2)nc1-c1ccc(Cl)cc1	9.1%	-13.0%	4.8%	-16.5%	0.0%
Cc1ccccc1NC(=O)C1CC(=O)N(c2ccc3c4c(cccc24)CC3)C1 (centres undefined)	?	7.2%	18.4%	-3.4%	5.6%
CC1(C)CC=C(O[Si](C)(c2ccccc2)c2ccccc2)CC1	4.5%	-5.8%	-17.8%	nt	14.2%
CCCCNC(=O)C1C(c2ccc(C(F)(F)F)cc2)=Nc2ccccc2N1C(=O)c1cccc2ccccc12 (centres undefined)	nt	nt	nt	-6.2%	nt
COc1ccc(C(=O)N2CCC(n3nccc3NC(=O)C3CC3)CC2)cc1F	nt	1.1%	?	-0.7%	12.6%
Fc1ccccc1-c1nc(-c2ccccc2)oc1NC1CCCCC1	-14.8%	-13.2%	1.1%	nt	-15.3%
CC(C)Nc1nc(NCCOc2ccccc2)c2sccc2n1	nt	nt	nt	-8.6%	nt
CN(C)CC1CC/C(=C\c2ccc(O)cc2)C1=O (centres undefined)	nt	nt	nt	6.7µM*	nt
Cc1cccc(C)c1-n1nnnc1C(c1ccnc2ccccc12)N1CCCN(C(=O)OC(C)(C)C)CC1 (centres undefined)	nt	nt	nt	-6.5%	nt
COC(=O)c1cccc(NC(=S)Nc2cccc(Cl)c2C)c1	?	?	?	-0.9%	10.6%
COc1cc(OC)c(C(=O)COc2ncnc3ccccc23)c(OC)c1	15.8µM*	-1.9%	-16.7%	-9.9%	25.5%
COc1ccc(C(=O)n2nc(-c3ccccc3)nc2N)cc1OC	-6.5%	-12.8%	7.2%	-8.6%	79.4µM*
O=C(NCCCN1CCCC1=O)C1CCCO1 (centres undefined)	10.2%	6.6%	1.5%	-3.4%	21.8%
CC(=O)COC(=O)C1CCN(S(=O)(=O)c2cc([N+](=O)[O-])ccc2Cl)CC1	nt	-2.2%	-14.4%	-23.6%	-4.9%
CC(C)c1ccc(C2(O)C(=O)Nc3cc(Br)ccc32)c(O)c1 (centres undefined)	nt	-1.4%	17.7%	26.7µM*	9.2%
Fc1ccc(/C=N/NC(=S)Nc2ccc(Cl)cc2Cl)cc1	nt	?	?	-0.6%	1.9%
Cc1ccc(C)c(C(Nc2ccccc2)c2ccc3ccc(C)nc3c2O)c1 (centres undefined)	nt	nt	nt	-23.8%	nt
COC(=O)c1cc(=O)nc(NNC(C)=O)s1	nt	nt	nt	-8.5%	nt
CC(C)(C)c1ccc(S(=O)(=O)N2CCCCC2C(=O)NCc2ccccn2)cc1 (centres undefined)	3.98µM*	2.51µM*	?	-10.8%	4.4%
O=C(NCc1ccncc1)C1CCCCC1	10.1%	10.0%	-5.1%	26.7µM*	20.8%
CC(C)(C)C(=O)Nc1ccc(NC(=O)c2ccco2)nc1	nt	0.562µM*	0.199µM*	-2.8%	2.9%
CCOc1ccc(CNC(=S)NCc2ccc(OCC)cc2)cc1	-3.5%	?	10µM*	-11.9%	-6.9%
Cc1ccccc1-n1nnnc1SCc1ncc(-c2ccccc2)o1	10µM*	-2.0%	-0.9%	-28.3%	-9.5%
O=C(O)/C=C/c1ccc(OCc2cccc(F)c2)cc1	-1.0%	?	-25.5%	29.9µM*	1.5%
COc1cc(OC)c2c(c1)OC1Cc3cc(OC)c(OC)cc3C2O1 (centres undefined)	1.9%[13.5 µM]	nt	nt	nt	-17.2%

High-throughput results (PubChem BioAssay)
